Source: PMC13541613, “GHT-SELEX demonstrates unexpectedly high intrinsic sequence specificity and complex DNA binding of many human transcription factors”

molecular target: ZNF721 DBD1 (Homo sapiens, UniProt Q8TF20-2 29-461); test: HT-SELEX; 20 mM HEPES pH 7, 140 mM KCl, 5 mM NaCl, 1 mM K2HPO4, 2 mM MgSO4, 100 uM EGTA, ZnSO4, 0.1% Tween20; room temperature, 1 h; high values mean tight binding; settings: protein: ivt; tags: eGFP (N-terminal); dsDNA, one strand shown
Outline: (§1)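 Bead-immobilised tagged transcription factor (full-length or DNA-binding-domain fragment), made in HEK293 lysate or cell-free extract, was incubated with a randomized 40-base DNA library. Binding was for 1 h at room temperature in HEPES/KCl low-stringency buffer with Tween20. After washing and heat elution, bound DNA was PCR-amplified over successive cycles and Illumina-sequenced (~3 million 60 bp reads per sample). Binding signal is a relative k-mer count in selected reads; higher means tighter binding.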

Chain of ZNF721 DBD1 (Q8TF20 17-449): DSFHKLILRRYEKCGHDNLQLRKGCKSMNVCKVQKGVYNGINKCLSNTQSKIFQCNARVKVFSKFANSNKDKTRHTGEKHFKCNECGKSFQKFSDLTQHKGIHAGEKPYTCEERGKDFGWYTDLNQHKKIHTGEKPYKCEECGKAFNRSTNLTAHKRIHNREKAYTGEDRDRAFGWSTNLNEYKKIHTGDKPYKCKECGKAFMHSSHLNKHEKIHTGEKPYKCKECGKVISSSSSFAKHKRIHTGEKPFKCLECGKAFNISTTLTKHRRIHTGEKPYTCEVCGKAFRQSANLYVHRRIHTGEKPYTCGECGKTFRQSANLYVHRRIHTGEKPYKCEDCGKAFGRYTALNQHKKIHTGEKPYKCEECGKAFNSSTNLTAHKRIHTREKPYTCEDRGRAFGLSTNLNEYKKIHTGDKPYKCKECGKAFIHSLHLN

Sequence | binding signal [relative 10-mer count]
CCAAAAAACA | 0.00174
CGAAAAAAAG | 0.0289
CGCCCCGCCC | 0.00555
CTGCCCACCC | 0.00394
AGGTGGTGGG | 0.00601
CCCTCCCCGC | 0.00555
CCTACCCACC | 0.00546
AAAGCTATCC | 0.0786
AAACAGCGTA | 0.00115
CATCCCCACC | 0.0072
CCCCCCCACA | 0.00491
AAAGCAGCAT | 0.00202
AGCCCACCCC | 0.00583
ACCCCCCAAC | 0.00321
CCCTTCCCCC | 0.00633
GCCCACCCCA | 0.00505
CACCCCCGCC | 0.00683
GCAGCATACC | 0.00147
AAAAAAAGCG | 0.0356
CCCCCCAGCC | 0.00505

Sequence | binding signal [relative 10-mer count]
CGCCCACCCA | 0.00449
CCCCCCACGC | 0.00404
ACCACCCCCA | 0.00505
CCGCCCCCCA | 0.0066
CGAAAAAAGC | 0.0584
ACAAAAAAAC | 0.00188
CCTCCCCCAC | 0.01
CCCCCCTCAC | 0.00482
ACCTCCCCAC | 0.00422
CCCCCGCCAC | 0.00679
ACCCCCTCCC | 0.00807
CCCACCCAAC | 0.00679
AGGGCGGGGG | 0.0056
AAGCAGCATA | 0.00216
GGCGGGGGGA | 0.00619
ACCCCACACC | 0.00436
CCCCACCGCC | 0.0114
CCCAAACCCC | 0.00298
GCCCTCCCCC | 0.00716
CCCCCACCGC | 0.00936

molecular target: ZNF721 DBD2 (Homo sapiens, UniProt Q8TF20-2 395-923); test: as above; settings: protein: ivt; tags: eGFP (N-terminal); dsDNA, one strand shown
Sequence (Q8TF20 383-911): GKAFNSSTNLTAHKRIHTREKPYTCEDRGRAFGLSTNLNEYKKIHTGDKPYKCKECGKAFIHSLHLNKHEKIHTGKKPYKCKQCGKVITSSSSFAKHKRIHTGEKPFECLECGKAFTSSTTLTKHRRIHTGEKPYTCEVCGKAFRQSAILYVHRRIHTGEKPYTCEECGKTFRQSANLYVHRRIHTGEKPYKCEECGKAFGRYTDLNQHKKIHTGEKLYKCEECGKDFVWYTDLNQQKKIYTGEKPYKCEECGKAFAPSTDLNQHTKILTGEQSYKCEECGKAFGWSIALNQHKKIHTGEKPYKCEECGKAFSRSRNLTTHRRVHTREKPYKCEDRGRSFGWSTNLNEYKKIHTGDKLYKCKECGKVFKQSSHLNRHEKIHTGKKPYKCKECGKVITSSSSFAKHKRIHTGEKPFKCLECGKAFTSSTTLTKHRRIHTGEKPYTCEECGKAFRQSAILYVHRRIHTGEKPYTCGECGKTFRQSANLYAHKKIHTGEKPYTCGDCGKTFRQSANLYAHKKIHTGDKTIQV
Outline: as §1

Sequence | binding signal [relative 10-mer count]
CCAAAAAACA | 0.185
CGAAAAAAAG | 0.0578
CGCCCCGCCC | 0.00132
CTGCCCACCC | 0.00216
AGGTGGTGGG | 0.00587
CCCTCCCCGC | 0.00995
CCTACCCACC | 0.0101
AAAGCTATCC | 0.00156
AAACAGCGTA | 0.468
CATCCCCACC | 0.0188
CCCCCCCACA | 0.00743
AAAGCAGCAT | 0.366
AGCCCACCCC | 0.0209
ACCCCCCAAC | 0.00407
CCCTTCCCCC | 0.003
GCCCACCCCA | 0.00971
CACCCCCGCC | 0.00288
GCAGCATACC | 0.158
AAAAAAAGCG | 0.0422
CCCCCCAGCC | 0.00228

Sequence | binding signal [relative 10-mer count]
CGCCCACCCA | 0.00216
CCCCCCACGC | 0.00324
ACCACCCCCA | 0.00204
CCGCCCCCCA | 0.00252
CGAAAAAAGC | 0.0645
ACAAAAAAAC | 0.0972
CCTCCCCCAC | 0.00767
CCCCCCTCAC | 0.00443
ACCTCCCCAC | 0.0036
CCCCCGCCAC | 0.0036
ACCCCCTCCC | 0.00503
CCCACCCAAC | 0.0113
AGGGCGGGGG | 0.00276
AAGCAGCATA | 0.199
GGCGGGGGGA | 0.0024
ACCCCACACC | 0.00276
CCCCACCGCC | 0.00635
CCCAAACCCC | 0.00168
GCCCTCCCCC | 0.00911
CCCCCACCGC | 0.00479
